Experimental data reported in PubChem BioAssay (EPA / NIEHS).
Records with an inconclusive call do not appear. Activity calls are given as the source filed them. How the source made its calls, unless noted: active means hit-call score of the fitted dose curve at least 0.9, where 1 is the maximum; inactive means score below 0.9.

Key:
[1] = TOX21_p53_BLA_p2_viability: Viability Assessment in the Tox21 HCT-116 p53 Agonism Beta-lactamase Assay, Phase 2 (AID 2283591; active means hit-call score of the fitted dose curve at least 0.9, where 1 is the maximum;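 further: compound exposure lasted 16 h at 37 °C; actives lower the ATP signal meaning cytotoxicity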)
How it was run: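 HCT-116 p53-bla cells (4000/well) rested 5 h at 37C, then received compounds in DMSO (217-fold dilution) for 16 h at 37C, 5% CO2. After the CCF4 read, CellTiter-Glo was added; ATP luminescence was read after 30 min at room temperature.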

[2] = target: Cellular tumor antigen p53 (Homo sapiens) (UniProt P04637); test: TOX21_p53_BLA_p2_ratio: Tox21 HCT-116 p53 Agonism Beta-lactamase Assay, Ratio, Phase 2 (AID 2283592; active means hit-call score of the fitted dose curve at least 0.9, where 1 is the maximum)
Cellular tumor antigen p53 (Homo sapiens), sequence (P04637 whole entry, looked up): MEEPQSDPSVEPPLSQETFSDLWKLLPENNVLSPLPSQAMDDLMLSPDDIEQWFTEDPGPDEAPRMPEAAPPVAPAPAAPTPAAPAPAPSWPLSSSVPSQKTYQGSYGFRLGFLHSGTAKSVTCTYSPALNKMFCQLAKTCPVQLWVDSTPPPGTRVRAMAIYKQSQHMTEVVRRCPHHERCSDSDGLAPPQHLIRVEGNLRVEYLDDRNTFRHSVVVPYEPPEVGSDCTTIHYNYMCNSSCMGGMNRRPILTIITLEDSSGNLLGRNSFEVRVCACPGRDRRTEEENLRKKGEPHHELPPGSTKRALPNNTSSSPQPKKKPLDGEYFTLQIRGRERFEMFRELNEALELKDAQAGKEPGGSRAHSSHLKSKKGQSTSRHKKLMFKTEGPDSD
How it was run: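 DMSO-normalized, positive-direction endpoint derived from the 460 nm/530 nm FRET ratio in HCT116 p53 beta-lactamase reporter cells exposed 16 h at 37C and loaded with CCF4-AM for 2 h.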

[3] = TOX21_p53_BLA_p3_viability: Viability Assessment in the Tox21 HCT-116 p53 Agonism Beta-lactamase Assay, Phase 3 (AID 2283593; active means hit-call score of the fitted dose curve at least 0.9, where 1 is the maximum;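 further: cells exposed to compound for 16 h before reading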)
How it was run: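 HCT-116 cells (4000/well) rested 5 h at 37C, then got DMSO compounds by pin tool (217-fold dilution) for 16 h at 37C, 5% CO2. After the bla read, CellTiter-Glo was added and luminescence read at 30 min, room temperature.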

[4] = target: Cellular tumor antigen p53 (Homo sapiens) (UniProt P04637); test: TOX21_p53_BLA_p3_ratio: Tox21 HCT-116 p53 Agonism Beta-lactamase Assay, Ratio, Phase 3 (AID 2283596; active means hit-call score of the fitted dose curve at least 0.9, where 1 is the maximum)
How it was run: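 Cells were seeded at 4000/well, rested 5 h at 37C, then dosed with DMSO compound solutions (217-fold dilution) for 16 h. CCF4-AM substrate was loaded for 2 h at room temperature, and the 460/530 nm emission ratio was fitted for gain of signal versus DMSO.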

[5] = TOX21_p53_BLA_p4_viability: Viability Assessment in the Tox21 HCT-116 p53 Agonism Beta-lactamase Assay, Phase 4 (AID 2283597; active means hit-call score of the fitted dose curve at least 0.9, where 1 is the maximum;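 further: hits lower the luminescence signal meaning cytotoxicity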)
How it was run: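 In this multiplexed secondary endpoint, HCT116 cells (4000 per well, compound at 5 h, 16 h treatment) received CellTiter-Glo after the beta-lactamase read. Luminescence after 30 min RT reflects ATP, and falling signal marks cytotoxicity.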

[6] = target: Cellular tumor antigen p53 (Homo sapiens) (UniProt P04637); test: TOX21_p53_BLA_p4_ratio: Tox21 HCT-116 p53 Agonism Beta-lactamase Assay, Ratio, Phase 4 (AID 2283601; active means hit-call score of the fitted dose curve at least 0.9, where 1 is the maximum)
How it was run: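 HCT116 cells carrying an inducible beta-lactamase reporter were plated at 4000 cells/well, rested 5 h, then exposed to compounds in DMSO (217-fold dilution) for 16 h at 37C. CCF4-AM substrate was loaded 2 h at room temperature; 460/530 nm emission ratio scored gain-of-signal versus DMSO.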

[7] = CCTE_Shafer_MEA_dev_per_burst_spike_percent: CCTE's Neural Network Formation Assay for Percent of Spikes in a Burst, Shafer Lab (AID 2284032)
How it was run: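 Value is trapezoidal AUC over recordings on days 5, 7, 9 and 12 of the well-mean fraction of spikes falling in single-electrode bursts; rat cortical cultures exposed continuously from plating, treatment renewed DIV 5 and 9, fitted downward against DMSO.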

[8] = CCTE_Shafer_MEA_dev_active_electrodes_number: CCTE's Neural Network Formation Assay for Number of Active Electrodes, Shafer Lab (AID 2284040; active means hit-call score of the fitted dose curve at least 0.9, where 1 is the maximum)
How it was run: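 Counts electrodes per well firing at least 5 spikes/min, recorded on days 5, 7, 9 and 12 in rat cortical cultures dosed continuously from plating (treatment refreshed DIV 5, 9). Value is the area under the curve over recordings, fitted downward relative to DMSO.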

[9] = CCTE_Shafer_MEA_dev_burst_rate: CCTE's Neural Network Formation Assay for Burst Rate, Shafer Lab (AID 2284042)
How it was run: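 Primary rat cortical neurons on PEI-coated 48-well MEA plates (laminin added with cells at plating) (16 electrodes/well), exposed from plating to day 12, dosing renewed at DIV 5 and 9. Burst rate averaged over active electrodes, recorded DIV 5, 7, 9, 12, summarized as AUC; loss versus DMSO.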

[10] = CCTE_Shafer_MEA_dev_bursting_electrodes_number: CCTE's Neural Network Formation Assay for Number of Bursting Electrodes, Shafer Lab (AID 2284043; active means hit-call score of the fitted dose curve at least 0.9, where 1 is the maximum)
How it was run: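 Counted: electrodes with burst rate ≥1 per 2 min in each well. Cells: primary rat cortex, 1.5 x 10^5/well, on 16-electrode MEA wells. Exposure: DIV 0–12, compound renewed DIV 5 and 9. Recording days 5, 7, 9, 12; AUC vs DMSO baseline.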

[11] = CCTE_Shafer_MEA_dev_burst_duration_mean: CCTE's Neural Network Formation Assay for Mean Burst Duration, Shafer Lab (AID 2284045)
How it was run: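 Network-formation assay in primary rat cortical neurons; treatment spans twelve days of development. Mean burst duration per well is integrated by trapezoidal AUC and fitted in the loss-of-signal direction against DMSO baseline.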

[12] = CCTE_Shafer_MEA_dev_interburst_interval_mean: CCTE's Neural Network Formation Assay for Mean Interburst Interval, Shafer Lab (AID 2284046);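 further: well-mean interburst interval of bursting electrodes as AUC over four recording days; curve fitted for decrease in interburst interval relative to DMSO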
How it was run: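 Recordings on days 5, 7, 9 and 12 give well-mean interburst interval across actively bursting electrodes, summarized as area under the curve. Cultures: rat cortical neurons, continuous exposure from day 0, compound renewed at feeds; decrease analyzed versus DMSO.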

[13] = CCTE_Shafer_MEA_dev_inter_network_spike_interval_mean: CCTE's Neural Network Formation Assay for Mean Inter-network Spike Interval, Shafer Lab (AID 2284047)
How it was run: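 Primary rat cortical neurons on 16-electrode MEA wells, exposed from plating day 0 through DIV 12, compound renewed at DIV 5 and 9 media changes. Mean interval between network-spike peaks recorded DIV 5, 7, 9, 12; collapsed as trapezoidal AUC, fitted downward versus DMSO.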

[14] = CCTE_Shafer_MEA_dev_network_spike_number: CCTE's Neural Network Formation Assay for Number of Network Spikes, Shafer Lab (AID 2284048);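 further: synchronized bursts across electrodes counted on days 5 7 9 12 and integrated as AUC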
How it was run: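 Extracellular recordings from 16-electrode wells track network formation in rat cortical cultures under continuous treatment from plating. The endpoint is network spike number, expressed as AUC across DIV 5–12 relative to DMSO vehicle.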

[15] = CCTE_Shafer_MEA_dev_network_spike_peak: CCTE's Neural Network Formation Assay for Mean Number of Electrodes in Network Spike, Shafer Lab (AID 2284049)
How it was run: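 Continuous 12-day exposure of rat cortical cultures, starting at plating, on MEA plates. Endpoint: electrodes participating in network-spike peaks, AUC across DIV 5–12, DMSO as negative control.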

[16] = CCTE_Shafer_MEA_dev_spike_duration_mean: CCTE's Neural Network Formation Assay for Mean Spike Duration, Shafer Lab (AID 2284051);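 further: mean network spike duration pooled as area under curve over DIV 5 to 12 recordings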
How it was run: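 Primary rat cortical neurons on 16-electrode MEA wells (PEI-coated, laminin in plating drop), exposed from plating through DIV 12 with compound renewed at DIV 5 and 9. Mean network-spike duration recorded DIV 5, 7, 9, 12; trapezoidal AUC across days, DMSO baseline.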

[17] = CCTE_Shafer_MEA_dev_network_spike_duration_std: CCTE's Neural Network Formation Assay for Standard Deviation of Network Spike Duration, Shafer Lab (AID 2284052);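 further: area under curve of spike duration SD across recording days 5 to 12; hits are decreases in network spike duration SD versus DMSO vehicle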
How it was run: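 Primary rat cortical neurons on PEI-coated 16-electrode MEA wells, exposed from plating day 0 through day 12 with compound renewed at DIV 5 and 9. Network spike duration SD recorded on days 5, 7, 9, 12, collapsed as trapezoidal AUC; loss-of-signal fit versus DMSO.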

[18] = CCTE_Shafer_MEA_dev_per_network_spike_spike_number_mean: CCTE's Neural Network Formation Assay for Mean Number of Spikes in a Network Spike, Shafer Lab (AID 2284053)
How it was run: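 Primary rat cortical neurons on 48-well, 16-electrode MEA plates were exposed from plating to DIV 12, with dosing renewed on DIV 5 and 9. Spikes per network spike (0.05 s peak window) were recorded on DIV 5, 7, 9 and 12 and collapsed as trapezoidal AUC versus DMSO.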

[19] = CCTE_Shafer_MEA_dev_per_network_spike_spike_percent: CCTE's Neural Network Formation Assay for Percent of Spikes in a Network Spike, Shafer Lab (AID 2284054)
How it was run: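 Developing networks of rat cortical neurons are dosed at day 0 and recorded extracellularly four times up to day 12. The endpoint is the area under the curve of percent spikes in network spikes, fitted in the negative direction relative to DMSO.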

[20] = UKN5_HCS_SBAD2_cell_viability: Viability Assessment in the University of Konstanz (UKN) Leist Lab Neurite Outgrowth Assay in human iPSC-derived immature Dorsal Root Ganglia Neurons (UKN5) (AID 2284056)
How it was run: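 iPSC-derived immature peripheral neurons (SBAD2) seeded on Matrigel with CHIR99021, SU5402 and DAPT, dosed 1 h later for 24 h. Viability from Hoechst H-33342 and calcein-AM live staining, high-content imaging; bidirectional fit versus DMSO.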

[21] = CCTE_Shafer_MEA_dev_LDH: CCTE's Lactate Dehydrogenase Assay for Cytotoxicity in the Neural Network Formation Assay, Shafer Lab (AID 2284068; active means hit-call score of the fitted dose curve at least 0.9, where 1 is the maximum;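 further: exposure for twelve days from plating with re-dosing on DIV 5 and 9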)
How it was run: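 Primary rat cortical neurons were plated on PEI/laminin MEA plates and exposed from day 0 for twelve days, with compound renewed at DIV 5 and 9. Cytotoxicity was determined by spectrophotometric LDH assay relative to DMSO.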

[22] = UKN5_HCS_SBAD2_neurite_outgrowth: University of Konstanz (UKN) Leist Lab Neurite Outgrowth Assay in human iPSC-derived immature Dorsal Root Ganglia Neurons (UKN5) (AID 2284070); conditions: actives raise or lower the signal
How it was run: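 Neurite area from calcein-AM high-content images after 24 h exposure (staining included), with H-33342 for viability, fitted both directions against DMSO. Cells: thawed immature SBAD2 peripheral neurons, 100.000 cells/cm2, with CHIR99021, SU5402, DAPT; dosing 1 h after seeding.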

[23] = CCTE_Shafer_MEA_dev_mutual_information_norm: CCTE's Neural Network Formation Assay for Mutual Information Normalization, Shafer Lab (AID 2284091)
How it was run: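 Exposure of primary rat cortical neurons began at plating and ran to DIV 12, with full media and treatment renewal after DIV 5 and 9 recordings. Mutual information AUC (DIV 5–12) was analysed for loss versus DMSO.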

[24] = CCTE_Shafer_MEA_dev_correlation_coefficient_mean: CCTE's Neural Network Formation Assay for Mean Correlation Coefficient, Shafer Lab (AID 2284093)
How it was run: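 Spontaneous activity recorded on days 5, 7, 9 and 12 post-plating; pairwise spike correlations are averaged across active electrodes and collapsed to an area-under-curve. Rat cortical cultures are dosed from plating through 12 days, with compound renewed at media changes.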

[25] = UKN2_HCS_IMR90_neural_migration: University of Konstanz (UKN) Leist Lab Neural Crest Cell Migration Assay in human induced IMR90 Pluripotent Stem Cells (UKN2) (AID 2284204); conditions: actives raise or lower the signal
How it was run: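 Using a 96-well stopper format with PLO/laminin/fibronectin coating, neural crest cells from iPSC migrate in cytokine-supplemented N2-S medium; after 24 h, chemicals are applied for a further 24 h, then cells are imaged after dye staining.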

[26] = UKN4_HCS_LUHMES_neurite_outgrowth: University of Konstanz (UKN) Leist Lab Neurite Outgrowth Assay in human LUHMES cells (UKN4) (AID 2284206); conditions: actives raise or lower the signal
How it was run: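 After 24 h compound treatment beginning shortly after replating of 2-day-differentiated LUHMES cells, calcein-AM and H-33342 live staining allowed high-content imaging of neurite area and viability. Fitted bidirectionally against DMSO.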

Measured: outcome

CC(C)(C)NCC(O)c1cc(O)cc(O)c1 (stereo unspecified)
inactive: [1] | [2] | [3] | [4] | [5] | [6] | [7] | [8] | [9] | [10] | [11] | [12] | [13] | [14] | [15] | [16] | [17] | [18] | [19] | [20] | [21] | [22] | [23] | [24] | [25] | [26]
